Experimental data published in PubChem BioAssay AID1159580 (chemical genetic matrix, 2015).
Among all 5,500 compounds or so, about 2,000 (36%) were called active. Another 18% or so got no clear call; they are omitted. Cut-off read from the data, not from the text of the source: active = normalized growth mostly below about 0.91 (no sharp cut-off); inconclusive = no clear call, values can overlap the other calls; inactive = mostly above about 0.92. The list shows a part of the results.

Experiment: chemical genetic growth profiling, strain panel (AID 1159580);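 note: tested at 20 µM; growth read once vehicle control cultures reached saturation at 30 °C; 1 = growth at the plate median or of vehicle wells; lower values mean less growth of the strain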
Details: growth OD
[1] = S. cerevisiae deletion strains, locus YGR078C, strain PAC10, hits give low values
[2] = S. cerevisiae deletion strains, locus YJR075W, strain HOC1, hits give low values
[3] = S. cerevisiae deletion strains, locus YMR263W, strain SAP30, hits give low values
[4] = S. cerevisiae deletion strains, locus YNL322C, strain KRE1, hits give low values
[5] = S. cerevisiae deletion strains, locus YPL241C, strain CIN2, hits give low values

Measured: normalized growth

COc1c(Br)cc([N+](=O)[O-])c(OC)c1C(N)=O
inactive: S. cerevisiae deletion strains, locus YBR229C, strain ROT2, hits give low values 1.03 | S. cerevisiae deletion strains, locus YCL061C, strain MRC1, hits give low values 1.01 | S. cerevisiae deletion strains, locus YDL101C, strain DUN1, hits give low values 1.03 | S. cerevisiae deletion strains, locus YDL134C, strain PPH21, hits give low values 1.01 | S. cerevisiae deletion strains, locus YDR150W, strain NUM1, hits give low values 0.986 | S. cerevisiae deletion strains, locus YEL061C, strain CIN8, hits give low values 1.02 | [1] 1.02 | S. cerevisiae deletion strains, locus YHR030C, strain SLT2, hits give low values 1.07 | S. cerevisiae deletion strains, locus YHR087W, strain rtc3, hits give low values 1.01 | S. cerevisiae deletion strains, locus YJL187C, strain SWE1, hits give low values 1 | S. cerevisiae deletion strains, locus YJR043C, strain POL32, hits give low values 1.04 | [2] 1.01 | S. cerevisiae deletion strains, locus YLR039C, strain RIC1, hits give low values 1.02 | S. cerevisiae deletion strains, locus YLR058C, strain SHM2 (second series), hits give low values 1.01 | S. cerevisiae deletion strains, locus YLR085C, strain ARP6, hits give low values 1.02 | S. cerevisiae deletion strains, locus YLR262C, strain YPT6, hits give low values 1.01 | S. cerevisiae deletion strains, locus YML094W, strain GIM5, hits give low values 1 | S. cerevisiae deletion strains, locus YMR219W, strain ESC1, hits give low values 1.03 | [3] 0.946 | S. cerevisiae deletion strains, locus YNL153C, strain GIM3, hits give low values 1.02 | S. cerevisiae deletion strains, locus YNL298W, strain CLA4 (second series), hits give low values 1.01 | [4] 1.02 | S. cerevisiae deletion strains, locus YNR030W, strain Alg12, hits give low values 1.03 | S. cerevisiae deletion strains, locus YPL055C, strain LGE1, hits give low values 0.928 | [5] 1.02 | S. cerevisiae deletion strains, locus YPR135W, strain CTF4, hits give low values 1.1 | S. cerevisiae strains, strain wild type, hits give low values 1.03

CN1C2CCC1CC(OC(=O)c1cc(Cl)cc(Cl)c1)C2 (stereo unspecified)
inactive: S. cerevisiae deletion strains, locus YAL040C, strain CLN3, hits give low values 1 | S. cerevisiae deletion strains, locus YCL061C, strain MRC1 (second series), hits give low values 1 | S. cerevisiae deletion strains, locus YDR363W, strain ESC2, hits give low values 0.99 | S. cerevisiae deletion strains, locus YER002W, strain NOP16, hits give low values 0.997 | [1] 1.01 | [2] 0.997 | [3] 0.999 | S. cerevisiae deletion strains, locus YMR307W, strain GAS1, hits give low values 1 | S. cerevisiae deletion strains, locus YNL175C, strain NOP13, hits give low values 1.01 | S. cerevisiae deletion strains, locus YNL197C, strain WHI3, hits give low values 1.01 | S. cerevisiae deletion strains, locus YNL224C, strain SQS1, hits give low values 1.03 | [4] 0.996 | S. cerevisiae deletion strains, locus YOR083W, strain WHI5 (second series), hits give low values 1.01 | [5] 1
